CRFR2-BP antag: antagonists of CRF-binding protein/CRF-R2 receptor complex. HEK293 CRF-R2/CRF-BP, CRF-induced calcium fluorescence. inhibition, % at 11.8 µM. 350,000 tested, 0.59% active;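 active = inhibition of the ligand-induced calcium signal above about 50% at the single tested concentration, limit read from the data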
cardiac RTF act: increases calcium sensitivity of human cardiac regulated thin filaments | IANBD-labeled TnC RTF fluorescence at EC20 calcium; 0% EC20 calcium, 100% full calcium | 340,000 tested, 0.24% active | activation, % at 7.2 µM | P19429+P45379;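 active = activation above the mean over all tested compounds plus 3 SD, cut at about 30% in these data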;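 also: rise in fluorescence read as greater calcium sensitivity of cardiac thin filaments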
CRFBP-R2 agonist: agonists of human CRF-binding protein/CRF-R2 receptor complex | HEK293 CRF-R2/CRF-BP, calcium dye fluorescence (FLIPR); percent of saturating CRF peptide response | activation, % at 13.2 µM | 350,000 tested, 0.46% active | AID 588473;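 active = activation of at least 50%, plus an integration ratio under a set limit after plate pattern correction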
Cardiac RTF inh: cardiac RTF calcium desensitization. P19429+P45379. inhibition, % at 7.15 µM. AID 493244. IANBD-labeled cardiac RTF, Ca2+ fluorescence. 340,000 tested, 0.12% active;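 active = inhibition above the mean inhibition of all tested compounds plus 3 SD, cut at about 17% in these data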;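 also: assay run at fixed EC70 calcium of 1.6 mM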
A number is an active result. Most compounds without a hit are left out; they make up all but 1.3% or so of the library.

`Cc1nc(-n2nnc3ccccc32)c2c3c(sc2n1)CCCC3` gave CRFR2-BP antag inactive, cardiac RTF act inactive, CRFBP-R2 agonist inactive and Cardiac RTF inh inactive.
For COc1ccccc1NC(=O)c1ccccc1Nc1ccccc1 the results were CRFR2-BP antag inactive, cardiac RTF act inactive, CRFBP-R2 agonist inactive and Cardiac RTF inh inactive.
For CCCCCC(=O)N1CC2(CC(c3cccc(NC(=O)CC)c3)=NO2)C[C@H]1C(N)=O (stereo not given in full) the results were CRFR2-BP antag 79.0, cardiac RTF act inactive, CRFBP-R2 agonist inactive and Cardiac RTF inh inactive.
`Cc1ccc(C)c(NC(=O)Cn2cnc3c(oc4ccccc43)c2=O)c1` gave CRFR2-BP antag 52, cardiac RTF act inactive, CRFBP-R2 agonist inactive and Cardiac RTF inh inactive.
For CCOC(=O)c1cn2nc(Oc3cccc(F)c3)ccc2n1 the results were CRFR2-BP antag 62, cardiac RTF act inactive, CRFBP-R2 agonist inactive and Cardiac RTF inh inactive.
C[C@H]1CN([C@@H](C)CO)C(=O)CCCn2nncc2CO[C@@H]1CN(C)C(=O)c1ccc2ccn(C)c2c1 was read as CRFR2-BP antag inactive and CRFBP-R2 agonist inactive.
`CN(Cc1ccc(F)cc1)S(=O)(=O)c1nnc(NC(=O)c2ccccc2)s1` gave CRFR2-BP antag inactive, cardiac RTF act inactive, CRFBP-R2 agonist inactive and Cardiac RTF inh inactive.
O=C(Nc1ccccc1C(=O)Nc1ccccc1C(=O)O)c1ccccc1 was read as CRFR2-BP antag 53, cardiac RTF act inactive, CRFBP-R2 agonist inactive and Cardiac RTF inh inactive.
For Cc1c(C(=O)N2CCNCC2)oc2ccccc12 the results were CRFR2-BP antag inactive, cardiac RTF act inactive, CRFBP-R2 agonist inactive and Cardiac RTF inh inactive.
Cc1nn(CC(=O)Nc2nnc(C(C)C)s2)c(=O)c2ccccc12 was read as CRFR2-BP antag inactive, cardiac RTF act inactive, CRFBP-R2 agonist inactive and Cardiac RTF inh inactive.
Screening CCSc1nsc(NC(=O)Nc2cccc(F)c2)n1 returned CRFR2-BP antag inactive, cardiac RTF act inactive, CRFBP-R2 agonist 52 and Cardiac RTF inh inactive.
Screening C#CCOCCOCCOCCNc1nc(N2CCN(C(=O)[C@H](CC(N)=O)n3cc(C(N)[C@@H](C)CC)nn3)CC2)nc(N2CCN(C(=O)[C@H](CCC(=O)O)n3cc([C@@H](N)CCCCN)nn3)CC2)n1 (stereo not given in full) returned CRFR2-BP antag inactive, cardiac RTF act inactive, CRFBP-R2 agonist inactive and Cardiac RTF inh inactive.
Screening O=C(Nc1ccc(Cl)cn1)c1cccc(S(=O)(=O)N2CCCCCC2)c1 returned CRFR2-BP antag inactive and CRFBP-R2 agonist inactive.
COC1=C/C(=C/c2c(N)n3nc(CC(=O)N4CCCC4)sc3nc2=O)C=CC1=O was read as CRFR2-BP antag inactive, cardiac RTF act inactive, CRFBP-R2 agonist inactive and Cardiac RTF inh inactive.
`Cc1ccc(N2CC(C(=O)NCCC3=CCCCC3)CC2=O)cc1` (stereo not given) gave CRFR2-BP antag inactive, cardiac RTF act inactive, CRFBP-R2 agonist inactive and Cardiac RTF inh inactive.
`O=C(Nc1cc(Br)ccc1O)c1cc(-c2ccc3c(c2)OCO3)on1` gave CRFR2-BP antag 70.0, cardiac RTF act inactive, CRFBP-R2 agonist inactive and Cardiac RTF inh inactive.
CC(=O)Nc1nc2n(n1)C(c1ccc(F)cc1)C=C(c1ccccc1)N2 (stereo not given) was read as CRFR2-BP antag inactive, cardiac RTF act inactive, CRFBP-R2 agonist 75 and Cardiac RTF inh inactive.
CCSc1nc2ccccc2n1CC(=O)N1CCCCC1 was read as CRFR2-BP antag 86, cardiac RTF act inactive, CRFBP-R2 agonist inactive and Cardiac RTF inh inactive.
For CCOc1ccc(NC(=O)CC2C(=O)N(c3ccc(OC)c(Cl)c3)C(=S)N2C2CC2)cc1 (stereo not given) the results were CRFR2-BP antag inactive, cardiac RTF act inactive, CRFBP-R2 agonist inactive and Cardiac RTF inh inactive.
Screening COc1ccccc1N1CCN(C2CCCN(C(=O)c3cc(C4CC4)on3)C2)CC1 (stereo not given) returned CRFR2-BP antag 51, cardiac RTF act inactive, CRFBP-R2 agonist inactive and Cardiac RTF inh inactive.
`Oc1ccc2ccccc2c1CN1CCCCC1` gave CRFR2-BP antag inactive, cardiac RTF act inactive, CRFBP-R2 agonist 109 and Cardiac RTF inh inactive.
`CC(=O)c1cn(Cc2ccccc2)c(=O)n(Cc2ccc(F)cc2)c1=O` gave CRFR2-BP antag inactive, cardiac RTF act inactive, CRFBP-R2 agonist inactive and Cardiac RTF inh inactive.
`O=C(c1ccc([N+](=O)[O-])cc1)N(Cc1ccccc1)Cc1ccccc1` gave CRFR2-BP antag 68, cardiac RTF act inactive, CRFBP-R2 agonist inactive and Cardiac RTF inh inactive.
`CSc1ncccc1C(=O)OCC(=O)NCc1ccc2c(c1)OCO2` gave CRFR2-BP antag inactive, cardiac RTF act inactive, CRFBP-R2 agonist inactive and Cardiac RTF inh inactive.
`O=C(NCCc1ccccc1)c1ccc([N+](=O)[O-])cc1` gave CRFR2-BP antag inactive, cardiac RTF act inactive, CRFBP-R2 agonist inactive and Cardiac RTF inh inactive.
COc1ccc(N(CC(=O)N/N=C(\C)CCc2ccccc2)S(=O)(=O)c2ccc(C)cc2)cc1 was read as CRFR2-BP antag inactive, cardiac RTF act inactive, CRFBP-R2 agonist inactive and Cardiac RTF inh inactive.
Oc1ccccc1C=NN=Cc1c(O)ccc2ccccc12 was read as CRFR2-BP antag inactive, cardiac RTF act inactive, CRFBP-R2 agonist 144 and Cardiac RTF inh inactive.
Screening COc1cc(/C=C2\SC(=O)N(c3cccc(Cl)c3)C2=O)cc([N+](=O)[O-])c1O returned CRFR2-BP antag 53.7, cardiac RTF act inactive, CRFBP-R2 agonist inactive and Cardiac RTF inh inactive.
Screening COc1ccc(CCNC(=O)COc2ccc(N(C)S(=O)(=O)c3ccc(C)cc3)cc2)cc1OC returned CRFR2-BP antag 102.6, cardiac RTF act inactive, CRFBP-R2 agonist inactive and Cardiac RTF inh inactive.
`Cc1ccc(NC(=O)COC(=O)CN2C(=O)NC3(CCCC3)C2=O)cc1S(=O)(=O)N(C)C` gave CRFR2-BP antag 61, cardiac RTF act inactive, CRFBP-R2 agonist inactive and Cardiac RTF inh inactive.
O=C(CC(c1ccccc1)c1ccccc1O)NCc1ccccc1Cl (stereo not given) was read as CRFR2-BP antag 67.3, cardiac RTF act inactive, CRFBP-R2 agonist inactive and Cardiac RTF inh inactive.
`COc1cc(NC(=O)CSc2ncnc3c2cnn3Cc2ccccc2)cc(OC)c1` gave CRFR2-BP antag inactive, cardiac RTF act inactive, CRFBP-R2 agonist inactive and Cardiac RTF inh inactive.
Screening O=C(O)c1ccc(/C=N/Nc2cccc(C(F)(F)F)c2)cc1 returned CRFR2-BP antag 76, cardiac RTF act inactive, CRFBP-R2 agonist inactive and Cardiac RTF inh inactive.
`Cc1ccc(NC(=O)c2ncn(CCCNCC3CCCO3)n2)cc1C` (stereo not given) gave CRFR2-BP antag 81, cardiac RTF act inactive, CRFBP-R2 agonist inactive and Cardiac RTF inh inactive.
Screening CCN(CC)CCCNC(=O)CCn1nc(-c2ccccc2)ccc1=O returned CRFR2-BP antag inactive, cardiac RTF act inactive, CRFBP-R2 agonist inactive and Cardiac RTF inh inactive.
For Cc1ccccc1Cn1nc(C)c(NC(=O)c2cc(-c3ccco3)on2)c1C the results were CRFR2-BP antag inactive, cardiac RTF act inactive, CRFBP-R2 agonist inactive and Cardiac RTF inh inactive.

Source: PubChem
